# DT40 TDP1 no CPT: qHTS for Inhibitors of human tyrosyl-DNA phosphodiesterase 1 (TDP1): qHTS in cells in absence of CPT | DT40 Tdp1-/- hTDP1 cells, no CPT, ATP luminescence, 48 h | Potency, µM (top dose mostly 46.2 µM), for inactives: at the highest dose activity change, negative = growth inhibition, usual class: inhibitors | hit rate 15% among 420,000 | AID 686978, 2013; further: on the % scale 0 is the no-effect control and ±100 the full control effect; nearly all actives have a fitted effect of over 55% in size
#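 Chicken DT40 Tdp1-/- cells stably complemented with human TDP1 were seeded at 400 cells/well with DMSO in place of 20 nM camptothecin. After compound pinning, cells grew at least 48 hr at 37 °C; viability read by CellTiter-Glo luminescence.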
# TDP1 block: blocks human tyrosyl-DNA phosphodiesterase 1; hit rate 0.28% among 350,000; recombinant TDP1, AlphaScreen DNA substrate cleavage; Potency, µM (highest dose often 130 µM), without a hit: at the top dose activity change, negative = inhibition, usual class: inhibitors; Q9NUW8; further: on the % scale 0 is the no-effect control and ±100 the full control effect; nearly all actives have a fitted effect of over 40% in size
#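 Here, a 5' biotin and 3' phosphotyrosine-FITC DNA oligonucleotide reports Tdp1 activity: intact substrate bridges AlphaScreen beads, while cleavage leaves a 3' phosphate and drops signal. All incubations at room temperature.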
# ClpP mod: qHTS Assay for Activators of ClpP | AID 651965, 2013 | ATP-dependent Clp protease proteolytic subunit (Bacillus subtilis (strain 168)), P80244 | hit rate 1.9% among 340,000 | Potency, µM (top dose mostly 57.5 µM), without a hit: top-dose activity change, negative = active | purified B. subtilis ClpP, FRET peptide cleavage, 20 min; active means well fitted falling curve with a large enough effect; inconclusive means small, poorly fitted or top-dose-only effect; inactive means no such curve, though single readings can be large or run the other way; further: the source files actives as falling curves though it sought activators and does not explain the sign; nearly all actives have a fitted effect of over 65% in size
#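 FRET quenching reversal measured ClpP activation: 10 microg/mL B. subtilis ClpP at pH 8 with the FRET-FV decapeptide, read at 430 nm after 320 nm excitation. The 20-min minus 0-min signal was scaled between DMSO/no-enzyme wells and ADEP (5.8 microM final).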
# TDP1 cell CPT: growth inhibition of DT40 Tdp1-/-;hTDP1 cells with camptothecin (screen for TDP1 inhibitors). chicken DT40 Tdp1-/-;hTDP1 cells + 20 nM CPT, ATP luminescence, 48 h. Potency, µM (top dose mostly 46.2 µM), without a hit: at the top dose activity change, negative = growth inhibition, hits mostly inhibitors. hit rate 12% among 420,000. AID 686979; further: on the % scale 0 is the no-effect control and ±100 the full control effect; nearly all actives have a fitted effect of over 55% in size
#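 Chicken DT40 Tdp1-/- cells stably complemented with human TDP1 were seeded at 400 cells/well in medium containing 20 nM camptothecin, exposed to pin-transferred compounds, and grown at 37 °C for at least 48 hr. Viability was read as ATP luminescence.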
# Numbers without * were called inactive; ? = inconclusive; / = no result shown; [ ] = dose if it differs, or a comment. Shown are actives, neighbours in structure and some others; about 17% of the full set was active somewhere. Unless noted, the call rests on the fitted dose curve; in most records, active means well fitted curve in the direction sought with a large enough effect; inconclusive means small, poorly fitted or top-dose-only effect, or another doubt; inactive means no such curve, though single readings can be large; an effect the other way counts as inactive or inconclusive. Potency means the concentration at half of the fitted maximal effect.
SMILES,DT40 TDP1 no CPT,TDP1 block,ClpP mod,TDP1 cell CPT
O=C(c1cc(Cl)cc(Cl)c1)N1CCC2CC1c1cc(N3CCCCC3)ccc12 (stereo not drawn),21µM*,/,0%,?
O=c1c2[nH]c3ccc(F)cc3c2ncn1CCC1=CCCCC1,-14%,6%,/,-3%
CC(CCc1ccccc1)NC(=O)C(Cc1ccccc1)NC(N)=O (stereo not drawn),-11%,-8%,/,-17%
O=C(NCc1ccccc1)C1=C[C@@H](c2ccc(C(F)(F)F)cc2)C[C@@H](OCCCCO)O1,26µM*,/,-2%,?
CC(OC(=O)c1ccccc1OCC(=O)Nc1ccc(Br)cc1)C(=O)NC1CCCC1 (stereo not drawn),10µM*,/,-4%,8.9µM*
Cc1ccc(C)c(NC(=O)Cn2cc(C(=O)C3CCCCC3)c3ccccc32)c1,?,2%,-1%,?
COc1ccc(C2Nc3ccccc3-n3c(-c4ccccc4)c4c(=O)n(C)c(=O)n(C)c4c32)cc1 (stereo not drawn),?,9%,?,16µM*
O=C(O)C1CC(Br)C(Br)CC1C(=O)O (stereo not drawn),-27%,/,0%,-9%
CCC1CCCCN1S(=O)(=O)c1ccc(NC(=O)c2nc(SC)ncc2Cl)cc1 (stereo not drawn),23µM*,5%,-6%,21µM*
COC(=O)c1oc2nc(C)cc(C)c2c1N,1%,-2%,28µM*,1%
C1=Cc2ccccc2/C1=C(\Cc1ccncc1)Oc1ccncc1,14µM*,/,2%,11µM*
C=CCOC(=O)Nc1snnc1C,2%,1%,1%,0%
CCOC(=O)c1c(NC(=O)c2ccc(S(=O)(=O)N(C)C)cc2)sc2c1CCN(C)C2,16µM*,0%,-14%,23µM*
CCN1CCN(c2c(Cl)cccc2NC(=O)c2cc3ccccc3o2)CC1,18µM*,/,-13%,?
CN(C)c1cc[n+](CC(=O)c2ccc(OC(F)F)cc2)cc1,8.2µM*,-1%,/,18µM*
CSCCC(c1nnnn1C1CCCCC1)N1CCN(C/C=C/c2ccccc2)CC1 (stereo not drawn),21µM*,/,1%,?
CC(=O)Nc1ccc(Nc2nc(-c3cc4ccccc4oc3=O)cs2)cc1,18µM*,5%,-1%,8.2µM*
COc1ccc(CCN2C(=O)c3[nH]nc(-c4ccccc4O)c3C2c2cccc(Cl)c2)cc1 (stereo not drawn),21µM*,10%,-4%,23µM*
Cc1cc(NC(=O)COc2ccccc2)cc(-c2nc3ccccc3o2)c1O,/,2%,-7%,/
CCC[n+]1c2ccccc2cc2ccccc21,2.6µM*,/,/,2.9µM*
CCC(=O)NC(c1ccc2c(c1)OCO2)c1cc(Cl)c2cccnc2c1O (stereo not drawn),/,0%,/,/
O=C(O)c1cccc(OS(=O)(=O)c2cc(Br)ccc2Br)c1,1%,-8%,-1%,-4%
COc1ccc(NC(=O)Nc2nnc(C(C)(C)C)s2)cc1,?,-1%,-1%,-26%
Cc1ccccc1-c1cc(=O)c2ccccc2o1,?,0%,-3%,21µM*
Cc1ccc(CNC(=O)c2ccc(N3CCC4(CC3)CC(c3cccc(Br)c3)=NO4)c(NC(=O)c3ccc(Br)cc3)c2)cc1,-5%,0%,-5%,-5%
SMILES,DT40 TDP1 no CPT,TDP1 block,ClpP mod,TDP1 cell CPT
CCCCNC(=O)c1onc(CSc2ccc(Cl)cc2)c1C(=O)NCCCC,?,/,-2%,?
COc1ccc(CCNC(=O)CCc2c(C)nc3cc(-c4cccc(F)c4)nn3c2C)cc1OC,8.2µM*,9%,-19%,8.2µM*
COc1ccc(N2CC(C(=O)N3CCN(c4ccccc4)CC3)CC2=O)cc1 (stereo not drawn),?,3%,-1%,-28%
Clc1nc(-c2ccccn2)nc2scc(-c3ccccc3)c12,?,5%,28µM*,?
COc1ccc(/C=C/c2ccc3ccccc3[n+]2C)cc1OC,18µM*,/,-3%,13µM*
COc1ccc(S(=O)(=O)NCc2ccc3c(c2)CCN3C(=O)c2ccccc2)cc1OC,?,5%,-2%,?
COc1ccc(-c2noc(CN(C)C(=O)CCCN3C(=O)[C@H]4CC=CC[C@H]4C3=O)n2)cc1,?,/,1%,?
COc1ccc2c(c1OC)C(C1c3c(cc4c(c3OC)OCO4)CCN1C)OC2=O (stereo not drawn),?,?,-3%,?
CC(C)(C)CNc1cc(N2CCCC2)ccc1[N+](=O)[O-],-24%,1%,-2%,-20%
O=C(Cc1ccc(NC(=O)N2CCSc3ncccc32)cc1)NCc1cccc(Cl)c1,21µM*,6%,-25%,?
O=C(Nc1ccc(Cl)c(Cl)c1)Nc1nccs1,0.82µM*,/,-1%,2.1µM*
CCCCCC(=O)/C=C/[C@@H]1[C@@H](C/C=C\CCCC(=O)O)[C@@H](O)C[C@H]1O,/,4%,/,/
NNC(=O)c1cc(-c2ccco2)[nH]n1,-13%,5%,1%,-17%
O=C(c1cc(COc2ccc(F)c(F)c2)on1)N1CCN(C2CCCCC2)C(=O)C1,23µM*,0%,0%,?
CN(C)C(=O)CSc1nc2ccc(N3C(=O)c4ccccc4C3=O)cc2s1,-11%,1%,0%,-3%
O=C(Nc1cccc(Br)c1)Nc1nc2c(s1)CCCCCC2,8.2µM*,5%,-2%,7.3µM*
CC(C)c1cc(C(=O)NCc2ccc(F)cc2)c(N)s1,?,/,-4%,?
CC(=O)Nc1cccc(NC(=O)Nc2cccc(Cl)c2C)c1,-23%,-1%,/,-7%
O=C(NCc1ccccc1)c1ccc(CSc2nc3cccnc3n2Cc2ccccc2)cc1,18µM*,10%,4%,4.6µM*
CN(C)c1ccc(C=c2c3cc(O)ccc3n3c2cc(-c2ccccc2)[n+]3C)cc1,?,/,2%,7.3µM*
N#Cc1c(N)nc2c(c1-c1ccc(F)cc1)c(=O)nc1sccn12,2.6µM*,7%,-1%,6%
